A selection: hits, their analogues and other compounds. The true share with any hit is near 2.7%.
A549 tox: kills or reduces viability of A549 cells in Nrf2 counter-screen | A549 ARE-Fluc cells, CellTiter-Fluor viability, 18-24 h | Potency, µM (doses to about 46 µM), actives largely listed as inhibitors | hit rate 0.16% among 390,000 | AID 504648
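A549 ARE-Fluc cells in 5% FBS OPTI-MEM, 5000 cells/well, rested 2 h then exposed to compounds in concentration-response for 18-24 h at 37 °C. Viability by CellTiter-Fluor fluorescence (Ex 405/Em 525) after 30 min; luciferase luminescence (BugLite, 15 min, RT) read afterwards.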
Nrf2 inh: inhibitors of Nrf2 signaling; Potency, µM (doses to about 46 µM), most hits filed as inhibitors; A549 ARE-Fluc reporter, luciferase luminescence, 18-24 h; hit rate 2.1% among 360,000; further: nearly all actives have a fitted effect of over 60% in size
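Concentration-response testing used A549 ARE_Fluc cells at 5000 cells/well. Following an 18-24 h compound incubation, viability was read by fluorescence (Ex 405/Em 525) and luciferase output by luminescence.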
ALOX12 inh: inhibitors of human 12S-lipoxygenase ALOX12; Potency, µM (top dose mostly 108 µM), most hits filed as inhibitors; purified 12hLO, xylenol orange hydroperoxide absorbance; hit rate 1.1% among 580,000; P18054
Target sequence (P18054 whole entry, looked up): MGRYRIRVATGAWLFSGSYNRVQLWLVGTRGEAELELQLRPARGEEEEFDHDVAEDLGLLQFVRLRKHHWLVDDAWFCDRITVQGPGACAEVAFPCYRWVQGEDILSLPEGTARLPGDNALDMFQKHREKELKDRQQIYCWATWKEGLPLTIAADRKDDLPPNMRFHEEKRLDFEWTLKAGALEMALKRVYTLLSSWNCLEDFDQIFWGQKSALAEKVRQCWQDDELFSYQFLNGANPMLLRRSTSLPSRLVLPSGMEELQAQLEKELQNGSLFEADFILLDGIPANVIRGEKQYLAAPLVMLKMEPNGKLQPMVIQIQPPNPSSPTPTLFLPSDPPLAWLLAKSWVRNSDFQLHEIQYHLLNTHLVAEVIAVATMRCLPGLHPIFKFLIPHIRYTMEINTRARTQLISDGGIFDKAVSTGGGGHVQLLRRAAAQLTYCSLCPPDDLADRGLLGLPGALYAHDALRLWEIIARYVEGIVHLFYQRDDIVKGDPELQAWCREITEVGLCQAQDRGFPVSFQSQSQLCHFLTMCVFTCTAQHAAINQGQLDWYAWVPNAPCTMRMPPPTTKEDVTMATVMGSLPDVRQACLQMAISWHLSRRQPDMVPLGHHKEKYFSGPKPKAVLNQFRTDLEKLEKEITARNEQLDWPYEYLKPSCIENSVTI
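Hydroperoxide product was detected by ferrous iron/xylenol orange as the 573 to 405 nm absorbance ratio. Arachidonic acid at 40 uM (final) was turned over for 30 min at room temperature by 150 nM human 12hLO, pH 7.0 Hepes buffer, after 15 min compound preincubation.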
Nrf2 activator: Nrf2 pathway activation | AREc32 ARE-luciferase reporter (MCF7-derived line), luminescence, 24 h | Potency, µM (top dose mostly 46.1 µM), hits mostly activators | hit rate 0.31% among 410,000 | AID 624171; further: nearly all actives have a fitted effect of over 65% in size
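AREc32 cells carrying an ARE-driven firefly luciferase reporter were seeded at 1000 cells/well in OPTI-MEM with 5% FBS, then exposed to compound for 24 hr at 37 deg C. Luminescence was read with Steady-Glo after 30 min at RT.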
LDHA block: blocks human lactate dehydrogenase A. hit rate 0.15% among 480,000. activity change, % (values are at about 110 or 230 µM). purified LDHA, NADH/diaphorase-resazurin fluorescence; hits give low values. AID 1347041; in the data active means activity change below about -30%; inconclusive means mostly about -25% to -30%
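Human LDH5 at 2 nM final in Tris HCl pH 7.4 with 0.06 mM NADH and 0.2 mM pyruvate, reacted 5 minutes at room temperature. Remaining NADH coupled via diaphorase/resazurin; resorufin fluorescence read at 0 and 20 minutes, normalized to enzyme-free and DMSO wells.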
ERG Ets-DNA blk: blocks human ERG Ets domain binding to DNA; fluorescence polarization, His-ERG Ets domain / labelled DNA; P11308; AID 624246; Potency, µM (series often up to 76.9 µM), actives largely listed as inhibitors; hit rate 0.028% among 370,000; active means well fitted inhibition curve with a large enough effect in the polarisation, with a control signal flat; inconclusive means small, poorly fitted or top-dose-only effect, or effect the other way, or a change in a side signal; inactive means no such curve, though single readings can be large or run the other way; the % refers to the polarisation;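 further: polarization taken with two DNA probes labelled with fluorescein and Texas red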
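His-tagged ERG Ets domain (1 uM in the protein solution; 300mM KCl, 50mM Tris-HCl, 1mM EDTA, 1mM DTT, pH 7.5) received compound, then a probe mix of 5 nM fluorescein-DNA and 100nM Texas-615-DNA. Fluorescence polarization was read for both dyes.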
A number is an active result; n = inactive; u = inconclusive; x = no result shown; [ ] = remark or other dose. Unless noted, the call rests on the fitted dose curve; in most records, active means well fitted curve in the direction sought with a large enough effect; inconclusive means small, poorly fitted or top-dose-only effect, or another doubt; inactive means no such curve, though single readings can be large; an effect the other way counts as inactive or inconclusive.

SMILES	A549 tox	Nrf2 inh	ALOX12 inh	Nrf2 activator	LDHA block	ERG Ets-DNA blk
CC(C)c1ccccc1-n1c(SCC(=O)c2ccc3c(c2)NC(=O)CO3)nc2ccccc2c1=O	n	2.9µM	n	n	n	n
Cn1nnnc1-c1cccc(NC(=O)c2ccc3[nH]c4c(c3c2)CCCC4)c1	x	x	n	x	n	x
Cc1cccc(N2CCN(C(=O)Cn3ccc4ccccc4c3=O)CC2)c1C	n	18µM	n	n	n	n
COc1ncccc1CN1CCCn2nc(C)c(-c3ccccc3C(C)C)c21	x	x	n	x	x	x
COc1ccc(-c2noc(CCC(=O)Nc3cccnc3)n2)cc1	n	n	n	n	n	n
COc1ccc(-c2noc([C@@H]3Cc4nc[nH]c4CN3Cc3ccc(CO)o3)n2)cc1	x	x	n	x	x	x
COc1ccc(-c2csc(NC(=O)C3=NN(c4ccccc4)C(=O)CC3)n2)cc1	u	20.6µM	n	n	n	n
CCCC(=O)Nc1nc2ccc(OCC)cc2s1	n	u	n	n	n	n
COc1ccc(N2CCN(C(=O)CSc3c4c(nc5ccc(Cl)cc35)CCCC4)CC2)cc1	n	u	n	u	n	n
N#Cc1c(-c2ccccc2)cc(-c2ccccc2)nc1SCC(=O)Nc1ccc(Cl)cc1	n	n	n	n	n	n
CC(=NNc1nc2ccccc2s1)c1ncccn1	u	u	n	11µM	n	x
CCN1C=C(Cc2ccc(OC)cc2)C2=C(C1)C(c1ccc(OC)cc1)C(C#N)=C(N)O2 (stereo not given)	n	x	18µM	n	n	n
CC1(OC(=O)C2CCCC2)C(=O)C=C2C=C(c3ccsc3)OC=C2C1=O (stereo not given)	n	n	7.94µM	n	n	n
Cc1ccc(NC2=Nc3ccccc3N3C2=Nc2c(c(C)nn2-c2ccccc2)C3c2ccc(O)c(O)c2)cc1 (stereo not given)	u	18.4µM	n	n	n	n
CCOC(=O)c1cnc(SCC(=O)Nc2cc(OC)cc(OC)c2)nc1N	n	u	u	n	n	n
CC(C)Oc1cccc(C(=O)NC(=S)Nc2ccc3c4c(cccc24)CC3)c1	n	x	17.8µM	n	n	n
Cc1cccc(NC(=O)Cn2cc(C(=O)c3ccco3)c3ccccc32)c1C	n	21µM	n	n	n	n
COc1ccc(C(=O)Nc2ccc(S(=O)(=O)N3CCOCC3)cc2)cc1	n	n	n	n	n	n
CN(CC(=O)NC1(C#N)CCCCC1)Cc1ccc(C(F)(F)F)cc1	x	x	28.2µM	x	n	x
CCc1ccc(/C=C/C(=O)c2c(C)cc(C)[nH]c2=O)cc1	n	18µM	n	n	n	n
CCN=C(N/N=C/c1ccc([N+](=O)[O-])cc1)SC	n	n	32µM	n	-110	n
O=C(O)c1ccc(NC(=S)NC(=O)c2ccc3ccccc3c2)cc1	n	u	u	n	n	n
c1ccc(N=NC2=NN(c3ccccc3)CS2)cc1	x	x	u	8.91µM	n	x
O=C(C1=C[C@H](c2csc3ccccc23)C[C@H](OCc2ccc(CO)cc2)O1)N1CCCCCCC1	n	23µM	n	n	n	n
Cc1ccc(-n2nnnc2SCC(=O)Nc2cc(C)nn2-c2ccccc2)cc1	x	x	u	x	n	x
SMILES	A549 tox	Nrf2 inh	ALOX12 inh	Nrf2 activator	LDHA block	ERG Ets-DNA blk
CCc1c(C)sc2nc(NCCO)n3nc(-c4ccco4)nc3c12	x	x	u	x	n	x
Cc1ccc(Cl)cc1-n1ncc2c(=O)n(CC(N)=O)cnc21	x	x	n	x	n	x
Cc1ccc([N+](=O)[O-])cc1N(CC(=O)Nc1ccc(S(=O)(=O)Nc2cccc(C(F)(F)F)c2)cc1)S(C)(=O)=O	u	20.6µM	n	n	n	n
O=C(CSc1nnc(C2CC2)n1Cc1ccccc1)c1ccccc1F	x	x	u	x	n	x
CCC(C)c1ccc(O)c(NC(=S)NC(=O)c2cccs2)c1 (stereo not given)	x	x	22.4µM	n	n	x
Cc1cc(C)cc(N2CC(c3nnc(NC(=O)c4cccc(NC(=O)C(C)C)c4)s3)CC2=O)c1 (stereo not given)	x	x	n	x	n	x
O=[N+]([O-])c1ccc(Cl)cc1N1CCCCC1	n	n	n	n	n	n
Cc1oc2ncnc(N3CCOCC3)c2c1C(=O)NCC1CCN(CCc2ccc(F)cc2)CC1	x	x	u	x	n	x
Cc1ccc(-c2csc(NC(=O)c3ccc4c(=O)n5c(nc4c3)CCCCC5)n2)cc1	n	5.2µM	n	n[9.22 µM]	n	n
COc1ccc(N(Cc2cccs2)C(=O)Cn2nnc(-c3cccc(F)c3)n2)cc1	x	x	n	x	n	x
CCN(C(=O)COC(=O)c1cccnc1Nc1cccc(C(F)(F)F)c1)C1CCS(=O)(=O)C1 (stereo not given)	n	n	n	11.2µM	n	n
CN1CCN(c2ncncc2-c2ccccc2Cl)CC1	x	x	40µM	x	x	x
O=C(Cc1csc(-c2ccc(Cl)cc2)n1)Nc1cccc(S(=O)(=O)NC2=NCCC2)c1	u	23.1µM	n	n	n	n
O=C(Nc1ccc2oc(-c3cccnc3)nc2c1)c1cccc(I)c1	x	x	n	x	n	x
CCc1ccc(OCCCCCn2ccnc2)cc1	n	u	1.3µM	n	n	n
CCCCCn1nc(C(=O)Nc2cccc(C#N)c2)c2ccccc2c1=O	x	x	n	x	n	x
COc1ccc(C(=O)C[n+]2cc(Br)cc3ccccc32)cc1	x	x	x	x	n	x
O=C(CSc1nc2cc(Cl)ccc2s1)NCC1CCCO1 (stereo not given)	n	12µM	n	n	n	n
CC(=C1SC(=S)NC1=O)c1ccc(Cl)c(O)c1	x	x	28.2µM	x	x	x
O=C(O)c1ccc2ncsc2c1	n	u	45µM	n	n	n
COc1ccc(NC(=O)CCC(=O)c2cccs2)cc1S(=O)(=O)Nc1ccc(Cl)cc1	n	n	n	n	n	n
N#C/C(=C\c1ccc(N2CCOCC2)o1)C(=O)Nc1ccc(O)cc1	n	u	n	n	n	n
CCN1CCN(C(=O)/C=C/c2ccc(C(C)C)cc2)CC1	n	u	n	n	n	n
CCNc1nc(NCc2ccccc2)nc(SCC(=O)Nc2ccccc2)n1	n	23.1µM	n	n	n	n
CCN(CC)c1ccc(NC(=S)NC(=O)c2cccs2)cc1	n	n	17.8µM	n	n	n
Cc1ccc(C2C(c3ccccc3)=C(O)C(=O)N2Cc2ccccc2)cc1 (stereo not given)	x	x	u	x	n	x

Screens from PubChem.
